High-throughput results deposited in PubChem by several laboratories.
Autophagy mod – autophagy modulators in MEF cells, primary screen, imaging, high-content, MEF GFP-LC3; MEF GFP-LC3 puncta imaging; test concentration mostly 10 µM; calls only at 10 µM (by protocol); 190,000 compounds, 0.98% hits;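 active = percentage of spot-positive cells more than 3 SD above its plate mean, without a fluorescence outlier flag or 80% toxicity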
Insulin prom up – insulin promoter activators in MIN6 cells, imaging, high-content screening, mouse beta cells; MIN6 insulin promoter-GFP reporter; stronger effect = higher value; 190,000 compounds, 0.3% hits; AID 1625, 2009; z-score at 5 µM;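 active = z-score above 3 at 5 µM with at least 500 cells counted in the well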
INS promoter inh – inhibitors of insulin promoter-driven GFP, primary screen, imaging, TRM-6 cells (human fetal islet line), eGFP reporter, cell count. reporter expression induced with tamoxifen. 130,000 compounds, 0.9% hits. AID 1273, 2008. inhibition, % at 2 µM;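 active = inhibition above the mean plus 3 SD, with well images judged a real hit on visual review, cut at about 60% in these data, passing the limit was not always enough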
WT yeast gro inh – growth inhibition of WT strain, primary screen, mitochondrial fusion inhibitor project, WT and mutant strains, chemical genetic; mitochondrial fusion phenotypic screen; inhibition, % at 10 µM; 190,000 compounds, 2.1% hits; AID 1362, 2008; in the data active = inhibition above about 58%; tested in S. cerevisiae
Lmaj promast – Leishmania major promastigote growth inhibition, primary screen. 200,000 compounds, 9% hits. inhibition, % at 10 µM. Leishmania major promastigotes, resazurin fluorescence viability; in the data active = inhibition above about 50%;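 also: promastigotes grown with compound for 44 hours at 28 °C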
Of the large screens only hits and unclear results are named; the others gave an inactive call; ! = not active in a repeat. Only some compounds are listed: those with a hit (about 11% of all), similar ones and a draw of the others.

COc1ccc(Cc2n[nH]c(=S)n2N)cc1OC	none (no result: Insulin prom up)
O=C(CSCc1ccccc1)N1CCN(Cc2ccc3c(c2)OCO3)CC1	Lmaj promast 99
Cc1ccccc1NC(=O)c1oc(=O)c2ccccc2c1-c1ccccc1	none
O=C(Cc1ccc(Cl)c(Cl)c1)Nc1ccccc1N1CCOCC1	none
Clc1ccc2nc(-c3ccccc3)c(CN3CCOCC3)n2c1	Lmaj promast 59.6 (no result: INS promoter inh)
Cc1nn(C)c(C)c1S(=O)(=O)N1CCCC(C(=O)NCCc2ccc(Cl)cc2)C1 (configuration not stated)	none (no result: INS promoter inh)
COc1cc(/C=N/Nc2nc(Nc3ccccc3)nc(N3CCCCC3)n2)ccc1OCC(=O)O	none
Cc1ccc2[nH]c(-c3ccccc3)c(CN3CCCC3)c(=O)c2c1	none (no result: INS promoter inh)
CCn1c2ccccc2c2cc(N=C3SC(CC(=O)Nc4ccccc4OC)C(=O)N3CCOC)ccc21 (configuration not stated)	none (no result: Insulin prom up)
COc1ccc(C(CCN(Cc2ccc(OC)c(OC)c2)C(C)=O)c2ccccc2)cc1 (configuration not stated)	none (no result: INS promoter inh)
CCOC(=O)/C(=C/c1ccc(N2CCC(c3ccccc3)=N2)cc1)C(C)=O	INS promoter inh inconclusive, WT yeast gro inh 78
O=C(N1CCOCC1)N1CCC(c2nc(-c3ccc(S(=O)(=O)N4CCOCC4)cc3)no2)CC1	none
CCOC(=O)CCNC(=O)Nc1ccc2nc(C)n(Cc3ccc(Cl)cc3)c(=O)c2c1	none (no result: INS promoter inh)
CCCc1cc(=O)[nH]c(Nc2ccc(OC)c(Cl)c2)n1	none
COc1ccc(CCC(C)NC2C3CC4CC(C3)CC2C4)cc1 (configuration not stated)	none
CCCC(=O)Nc1cc(-c2nc3ncccc3o2)ccc1C	Lmaj promast 89.1 (no result: Insulin prom up)
COc1cc(OC)nc(Oc2ccccc2C(=O)Oc2cccc(C)c2)n1	WT yeast gro inh 60 (no result: Insulin prom up)
COc1ccccc1NC(=O)/C=C1\SCC(=O)N1C	Insulin prom up 4.7, Lmaj promast 100 (no result: INS promoter inh)
C=CCc1cc(C=O)cc(OCC)c1O	none (no result: INS promoter inh)
COc1ccc2c(c1)c(C(=O)CN1CCC(C(N)=O)CC1)c(C)n2C	none
O=c1cc(N2CCCCC2)c(-c2ccccc2)nn1Cc1ccccc1	WT yeast gro inh 75.8
N=c1c2c(-c3ccccc3)c(-c3ccccc3)n(Cc3ccco3)c2ncn1Cc1ccccc1	Autophagy mod active, Lmaj promast 100 (no result: Insulin prom up, WT yeast gro inh)
Cc1cc(Cl)c(S(=O)(=O)Nc2ccon2)cc1OCC(=O)NC1CCCCC1	none
c1ccc(COc2ccc(OCCN3CCCC3)cc2)cc1	Lmaj promast 100.3
CCc1ccc(OCC(=O)N/N=C(\C)c2ccc(OC(F)F)cc2)cc1	Lmaj promast 69
CC/C(O)=C1\C(=O)CCCC1=NCc1nc2ccccc2[nH]1	none
Cc1c(NC(=O)c2cccs2)cccc1C(=O)O	Lmaj promast 81
O=C(c1ccc2c3c(cccc13)CC2)C1CCCN(Cc2ccccn2)C1 (configuration not stated)	Lmaj promast 64 (no result: INS promoter inh)
C[n+]1ccc(/C=C/c2ccccc2O)c2ccccc21	WT yeast gro inh 65, Lmaj promast 99 (no result: INS promoter inh)
CCOCCN1CCN(c2c3c(nc4cc(-c5ccc(F)cc5)nn24)CCC3)CC1	none (no result: INS promoter inh)
CCC1CCCCN1C(=O)CSc1nnc(-c2c[nH]c3ccccc23)o1 (configuration not stated)	none (no result: INS promoter inh)
CSc1cccc(NC(=O)/C=C/c2cccc(Cl)c2)c1	WT yeast gro inh 82.8
Cc1ccc(C2C3CN(C(C)C)CC=C3C(C#N)=C(N)C2(C#N)C#N)cc1 (configuration not stated)	Insulin prom up 10 (no result: Autophagy mod, INS promoter inh, Lmaj promast)
COc1ccc(C(C)C)cc1S(=O)(=O)N1CC(C)OC(C)C1 (configuration not stated)	none (no result: INS promoter inh)
CC(=O)c1c(C)[nH]c(C(=O)CSc2nnc(-c3cccs3)n2Cc2ccccc2)c1C	Lmaj promast 78 (no result: Insulin prom up)
Nc1cccc(C(=O)OCC(=O)Nc2cccc3c2C(=O)c2ccccc2C3=O)c1	Autophagy mod active
O=[N+]([O-])c1ccc(O)c(NC(=S)Nc2ccccc2)c1	none
CC1CCN(CCCCOc2ccc(C(=O)c3ccccc3)cc2)CC1	Lmaj promast 99.1
Nc1c(C(=O)NC2CCCC2)sc2nc(-c3cccs3)ccc12	Insulin prom up 3.9, WT yeast gro inh 62
COCCCNC(=S)N(Cc1cccnc1)Cc1ccc(OC)c(OC)c1	Lmaj promast 89
CCN(Cc1ccccc1)c1ccc(/C=C(\C#N)c2ccccn2)cc1	none (no result: INS promoter inh)
COc1cc(/C=N/NC(=O)C(=O)/C=C2\NC3(CCCC3)Cc3ccccc32)ccc1O	none (no result: INS promoter inh)
O=C(Nc1ncccn1)c1cc(-c2cccc(Br)c2)nc2ccccc12	Lmaj promast 83
CCN1C(=O)C(=O)N(CC(=O)Nc2ccccc2Oc2ccccc2)C1=O	none
